# This excerpt belongs to a sample that is enriched for hits.
# HT1080 IDH1KD tx – kills HT-1080 cells with IDH1 knockdown; HT-1080 IDH1 knockdown viability, ATP luminescence, 48 h; Potency, µM (highest dose often 46.1 µM), for the others: at the top dose activity, negative = toxicity, most hits filed as cytotoxic; hit rate 2% among 360,000; AID 686971;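 further: potency means the concentration at half of the fitted maximal effect; 0% = DMSO wells and -100% = cell-free medium wells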
#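 CellTiter-Glo luminescence after 48 h compound exposure at 37 degrees C of IDH1-knockdown HT-1080 cells in 5% FBS RPMI. %Activity scaled between DMSO wells and cell-free media wells, with curves fitted and assigned curve classes.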
# HT1080-NT tox – kills 2HG-producing HT-1080-NT fibrosarcoma cells. hit rate 1.6% among 360,000. Potency, µM (top dose mostly 46.1 µM), without a hit: at the highest dose activity, negative = less viability, usual class: cytotoxic. HT-1080-NT fibrosarcoma viability, CellTiter-Glo ATP luminescence, 48 h. AID 686970;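 further: NT is the 2HG producing partner of a matched IDH1 knockdown line; potency means the concentration at half of the fitted maximal effect; 0% = DMSO-treated cells and -100% = media-only wells without cells; nearly all actives have a fitted effect of over 55% in size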
#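 Fibrosarcoma NT cells, 750 per well in 5% FBS RPMI, were exposed to compound for 48 hours. Viability: CellTiter-Glo luminescence.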
# DT40 TDP1 no CPT – qHTS for Inhibitors of human tyrosyl-DNA phosphodiesterase 1 (TDP1): qHTS in cells in absence of CPT; DT40 Tdp1-/- hTDP1 cells, no CPT, ATP luminescence, 48 h; hit rate 15% among 420,000; AID 686978, 2013; Potency, µM (titrated, usually from 46.2 µM), for the others: at the highest dose activity change, negative = growth inhibition, usual class: inhibitors; further: potency means the concentration at half of the fitted maximal effect; nearly all actives have a fitted effect of over 55% in size
#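 Camptothecin absent (DMSO only). Human TDP1-complemented DT40 knockout cells, 400 cells/well, 37 °C for minimum 48 hr; ATP measured via CellTiter-Glo, 30 min dark incubation, luminescence.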
# TDP1 cell CPT – DT40-hTDP1 cell growth loss with CPT | chicken DT40 Tdp1-/-;hTDP1 cells + 20 nM CPT, ATP luminescence, 48 h | Potency, µM (titrated, usually from 46.2 µM), for the others: at the highest dose activity change, negative = growth inhibition, most hits filed as inhibitors | hit rate 12% among 420,000 | AID 686979; further: potency means the concentration at half of the fitted maximal effect; nearly all actives have a fitted effect of over 55% in size
#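 Chicken DT40 Tdp1-/- cells complemented with human TDP1, 400 cells/well, exposed to compounds plus 20 nM camptothecin for at least 48 h at 37 C; viability read as ATP content by CellTiter-Glo luminescence.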
# IL1B secr inh – inhibitors of inflammasome signaling (IL-1 beta secretion); THP-1 LPS/ATP IL-1B secretion, AlphaLISA, 16 h; stronger effect = lower value; activity change, % at 57.5 µM; hit rate 4.7% among 360,000; in the data active means activity change below about -50%; inconclusive means mostly about -30% to -49%
#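 Secreted IL-1B measured by AlphaLISA bead assay after 16 h compound exposure of THP-1 cells; compounds (final up to 57.5 uM) added 1 h before LPS (250 ng/mL) and ATP (1.25 mM) stimulation; lower signal means less secretion.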
# 12-LOX inh – inhibitors of human 12S-lipoxygenase ALOX12; P18054; purified 12hLO, xylenol orange hydroperoxide absorbance; Potency, µM (highest dose often 108 µM), for inactives: top-dose activity change, negative = inhibition, usual class: inhibitors; hit rate 1.1% among 580,000; AID 1671190; further: potency means the concentration at half of the fitted maximal effect
# Target sequence (P18054 whole entry, looked up): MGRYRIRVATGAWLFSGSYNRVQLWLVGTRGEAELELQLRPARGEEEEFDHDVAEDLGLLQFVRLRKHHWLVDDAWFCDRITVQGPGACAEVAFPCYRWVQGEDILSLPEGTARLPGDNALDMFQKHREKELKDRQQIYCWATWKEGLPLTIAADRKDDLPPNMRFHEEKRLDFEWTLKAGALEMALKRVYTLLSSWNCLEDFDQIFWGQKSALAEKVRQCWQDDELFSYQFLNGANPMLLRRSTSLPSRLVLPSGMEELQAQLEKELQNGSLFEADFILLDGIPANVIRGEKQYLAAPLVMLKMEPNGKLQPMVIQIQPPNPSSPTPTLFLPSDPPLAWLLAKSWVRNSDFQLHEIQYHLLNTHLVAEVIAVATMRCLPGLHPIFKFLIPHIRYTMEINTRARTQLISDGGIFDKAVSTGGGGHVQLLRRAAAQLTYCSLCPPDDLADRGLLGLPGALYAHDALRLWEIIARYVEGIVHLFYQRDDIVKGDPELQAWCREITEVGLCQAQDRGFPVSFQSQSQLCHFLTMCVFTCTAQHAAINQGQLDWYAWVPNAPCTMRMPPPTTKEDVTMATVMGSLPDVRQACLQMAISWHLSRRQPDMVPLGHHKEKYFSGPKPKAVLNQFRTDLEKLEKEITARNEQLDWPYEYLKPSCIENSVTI
#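 Hydroperoxide product was detected by ferrous iron/xylenol orange as the 573 to 405 nm absorbance ratio. Arachidonic acid at 40 uM (final) was turned over for 30 min at room temperature by 150 nM human 12hLO, pH 7.0 Hepes buffer, after 15 min compound preincubation.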
# Active calls of the source: *; i = inactive; ? = inconclusive; / = no result shown; [ ] = dose if it differs, or a comment. Unless noted, the call rests on the fitted dose curve; in most records, active means well fitted curve in the direction sought with a large enough effect; inconclusive means small, poorly fitted or top-dose-only effect, or another doubt; inactive means no such curve, though single readings can be large; an effect the other way counts as inactive or inconclusive. Unless noted, on the % scale 0 is the no-effect control and ±100 the full control effect.
SMILES,HT1080 IDH1KD tx,HT1080-NT tox,DT40 TDP1 no CPT,TDP1 cell CPT,IL1B secr inh,12-LOX inh
N#CC(Cc1cccnc1)C(=O)Nc1ccccc1Cl (stereo not drawn),/,/,/,/,/,31%
Cc1nc2ccccn2c1C(=O)N=Nc1c(O)n(CCC(C)C)c2ccccc12,-2%,-2%,7.3µM*,7.3µM*,16,-5%
CC1(C)CC(=O)c2cc(-c3nc(-c4ccc(F)cc4)cs3)c(=O)[nH]c2C1,/,/,-25%,-19%,/,50µM*
O=C(NC1CCCCC1)c1cnn2c(C(F)(F)F)cc(-c3ccco3)nc12,?,?,?,23µM*,-9,?
NC(=O)N/N=C1\c2ccccc2-c2c(C(N)=O)cccc21,-15%,?,-4%,-53%,-1,0%
CN(C)CCCN1C(=O)CSC1c1ccc(Cl)cc1 (stereo not drawn),/,/,/,/,/,27%
CC(OC(=O)C1CC1)C(=O)Nc1ccc([N+](=O)[O-])cc1Cl (stereo not drawn),8%,13%,4%,-4%,-2,-5%
O=C(Cn1ccc(C(F)(F)F)n1)N=Nc1c(O)[nH]c2ccccc12,-8%,-21%,-20%,6%,-3,-14%
C[C@H](CO)N1C[C@H](C)[C@H](CN(C)Cc2ccc(Oc3ccccc3)cc2)Oc2ccc(NC(=O)Nc3cccc4ccccc34)cc2CC1=O,-17%,-3%,?,?,4,-3%
Cn1nnc2c(N3CCN(Cc4ccccc4)CC3)ncnc21,14%,2%,16µM*,?,/,/
COc1cc(NC(=O)c2ccc(C#N)cc2F)ccc1NC(=O)c1cc2ccccc2o1,/,/,/,/,/,-13%
CCn1c(SCC(=O)Nc2cc(C)on2)nc2c([nH]c3ccccc32)c1=O,-13%,-5%,18µM*,?,i,5%
CC(C)CCNC(=O)c1cnc2sc(N3CCCCCC3)nn2c1=O,/,/,21µM*,16µM*,/,-32%
Cc1ccc(S(=O)(=O)N2CCC(C(=O)NCc3csc(-c4ccccc4)n3)CC2)cc1C,/,/,/,/,/,-1%
Cc1ccc(S(=O)(=O)/N=C2\C(=O)c3ccccc3C([O-])=C2n2cc[n+](CCC(C)C)c2)cc1,10µM*,?,16µM*,16µM*,44,/
CC(NC(=O)c1ccc([N+](=O)[O-])o1)C1CC2CCC1C2 (stereo not drawn),?,?,?,21µM*,-92*,/
Cc1ccc(C(=O)NCC(c2cccs2)S(=O)(=O)c2ccccc2)cc1C (stereo not drawn),/,/,4.1µM*,15µM*,/,-8%
Oc1ccccc1CN1CCOC[C@H]1c1ncc(-c2ccccc2)[nH]1,/,/,/,/,/,61%[176 µM]
O=C(CC1CNCCO1)N1CCc2nc(-c3ccc(Cl)cc3)[nH]c2C1 (stereo not drawn),/,/,/,/,/,1%
CC(=O)Nc1ccc(OCCCNC(=O)c2c(-c3ccccc3)noc2C)cc1,0%,1%,15µM*,?,13,13%
Cc1ccccc1NC(=O)CSc1nc2c(cc1C#N)CCCC2,/,/,/,/,/,13%
CCOC(=O)c1ccc(NC(=O)c2cc3sccc3n2Cc2ccc(Cl)cc2)cc1,/,/,18µM*,21µM*,/,-15%
COc1nc2c(cc1CNC(=O)c1ccc(F)cc1)C(=O)N(C1CCCC1)C2,/,/,/,/,/,46%
CC1CCCN(c2ccc(/C=C(\C#N)c3nn(-c4ccccc4)c(N)c3C#N)cc2[N+](=O)[O-])C1 (stereo not drawn),-6%,-2%,21µM*,?,?,11%
COc1ccc(S(=O)(=O)N(CC(=O)NC(C(C)C)C(C)C)c2ccc(F)cc2)cc1OC,/,/,/,/,/,-1%
SMILES,HT1080 IDH1KD tx,HT1080-NT tox,DT40 TDP1 no CPT,TDP1 cell CPT,IL1B secr inh,12-LOX inh
CCc1cc(=O)oc2c(C)c(OCC(=O)c3ccc(OC)cc3)ccc12,/,/,/,/,/,25%
CC(=O)NC(Cc1ccc(I)cc1)C(=O)NCC(N)C(=O)c1ccccc1 (stereo not drawn),1%,-1%,?,?,/,/
CCc1cc(=O)n2[nH]c(-c3ccccc3)c(-c3ccccc3)c2n1,?,?,21µM*,?,34,-16%
COc1cccc(-c2cc(N3CCN(C(=O)c4ccoc4)CC3)n3nc(-c4cccc(Cl)c4)cc3n2)c1,-2%,0%,8.2µM*,15µM*,-6,?
COc1cccc(/C=C2\SC(=S)N(CCCC(=O)N3CCCC3)C2=O)c1,-23%,-13%,21µM*,?,-91*,-40%
O=C(Nc1nc2ccccc2s1)C1CCN(S(=O)(=O)c2cc([N+](=O)[O-])ccc2Cl)CC1,16µM*,?,15µM*,15µM*,-21,-13%
Cc1ccc(S(=O)(=O)c2nc(-c3ccco3)oc2SCc2ccc(F)cc2)cc1,/,/,?,21µM*,/,?
Cc1c(CCO)sc[n+]1CC(=O)c1ccc(F)cc1,/,/,-5%,-13%,/,/
CCCn1c(C)c(CC(=O)NCc2cccnc2)c2c1CC(C)(C)CC2=O,/,/,/,/,/,23%
CC(C)(C)NC(=O)N1CCCCCCNC(=O)[C@@H]2C[C@@H](c3nc(-c4cccnc4)no3)C[C@@H]21,/,/,/,/,/,32%
CC(=O)Nc1ccc(-c2csc(NC(=O)Cc3cccc(F)c3)n2)cc1,?,?,23µM*,?,?,-16%
O=[N+]([O-])c1ccc(Sc2cc[n+]([O-])c3ccccc23)c([N+](=O)[O-])c1,18µM*,16µM*,2.1µM*,2.6µM*,-108*,178%
Cc1ccc(C(C)C)c(OCC(=O)Nc2ccc3c(c2)nc(CCNC(=O)c2ccco2)n3C)c1,/,/,10µM*,?,/,-4%
COC[C@@H]1CN(Cc2cc(F)c(F)c(F)c2)C[C@H]1C(N)=O,/,/,/,/,/,25%
CCOc1ccc(N2C(=O)CC(Sc3nc4ccc(OCC)cc4s3)C2=O)cc1 (stereo not drawn),18%,17%,4.6µM*,4.1µM*,14,0%
Cc1ccc(C(C)C)c(OCc2ccc(C(=O)N/N=C/c3ccc(O)cc3O)cc2)c1,2.9µM*,6.5µM*,18µM*,?,51,-9%
CCOc1ccc(CN(C)C(=O)c2ccc(S(=O)(=O)N(C)c3ccccc3OC)cc2)cc1,-17%,-9%[9.24 µM],10µM*,?,-24,11%

# Screening data as filed in PubChem BioAssay.
